Assay outcomes deposited in PubChem by several laboratories.
Hits are enriched below; roughly 1% of the tested compounds scored in any of these assays.
HSV replic up: enhancers of HSV replication in host cells, fold increase, host cell viability | maximum fold increase | HSV replication augmentation in cells | actives 0.005% (n = 220,000) | AID 1956, 2009; in the data active = maximum fold increase above about 1.5; tested in PC3 cells
Hsp70 activator: Hsp70 transcriptional activators, primary screen, cell-based, HeLa, Hsp70 promoter luciferase, luminescence, 10 µM; HeLa Hsp70 promoter luciferase reporter; scaled: vehicle 0, proteasome-inhibitor control 100%; actives 0.04% (n = 200,000); AID 1203, 2008; activation, % at 10 µM;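 active = activation above the mean across all tested compounds plus 3 SD, cutoff set per campaign, cut at about 5.5% in these data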
TNF death inh: inhibitors of TNF-alpha triggered necroptosis, primary screen, cell-based, Jurkat FADD-/-, single concentration. activation (protection from cell death), % at 10 µM. actives 0.068% (n = 220,000). AID 463075, 2010. Jurkat FADD-/- TNF necroptosis rescue, ATP luminescence, 24 h; 0 = TNF only, 100 = no-TNF cells;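 active = activation, meaning protection from cell death, of at least 50% relative to plate controls; inactive = activation below 50%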;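 note: necroptosis triggered by 40 ng/mL TNF-alpha added together with compound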
S1P4 antag: S1P4 receptor antagonists, primary screen, cell-based | Sphingosine 1-phosphate receptor 4 (Homo sapiens), O95977 | AID 1510, 2009 | inhibition, % at 4.98 µM | actives 0.26% (n = 220,000) | S1P4-expressing cells, antagonist mode, reporter read-out; in the data active = inhibition above about 29%
L929 necroptosis: inhibitors of zVAD-triggered necroptosis, primary screen, L929 cells | L929 zVAD necroptosis rescue, ATP luminescence, 24 h; with zVAD 60 µM | viability rescue, % at 10 µM | actives 0.38% (n = 220,000) | AID 1377, 2008;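 active = activation, scaled between plate controls, above about 75%, limit read from the data; inactive = activation under that limit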
S1P4 agonist: S1P4 receptor agonists, primary screen, cell-based; actives 0.35% (n = 220,000); Sphingosine 1-phosphate receptor 4 (Homo sapiens), O95977; activation, % at 4.98 µM; S1P4-expressing cell line, agonist reporter assay; AID 1509, 2009; in the data active = activation above about 11%
S1P4 agonist cf: S1P4 receptor agonists, retest, confirmation, cell-based, high throughput. activation, % at 4.98 µM. shares compounds with S1P4 agonist. AID 1523, 2009. actives 7% (n = 740). S1P4 agonist cell-based reporter assay; in the data active = activation above about 12%
S1P1 ag: S1P1 receptor agonists, human, counter-screen for S1P4 agonist project, cell-based. shares compounds with S1P4 agonist. S1P1 agonist cell-based assay, activation. activation, % at 4.98 µM. actives 4% (n = 740); in the data active = activation above about 21%
Target sequence (P21453 whole entry, looked up): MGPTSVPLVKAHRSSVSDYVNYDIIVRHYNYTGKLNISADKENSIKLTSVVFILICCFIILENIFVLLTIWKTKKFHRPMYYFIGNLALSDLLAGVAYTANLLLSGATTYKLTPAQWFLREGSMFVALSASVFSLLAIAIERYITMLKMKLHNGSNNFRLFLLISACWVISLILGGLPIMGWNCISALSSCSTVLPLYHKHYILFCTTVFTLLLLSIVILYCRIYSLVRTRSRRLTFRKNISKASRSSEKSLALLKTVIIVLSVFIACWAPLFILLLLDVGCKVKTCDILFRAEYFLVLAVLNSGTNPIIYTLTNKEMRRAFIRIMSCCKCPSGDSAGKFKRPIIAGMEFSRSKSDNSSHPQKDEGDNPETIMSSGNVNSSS
Large screens that a line does not name were inactive (follow-up assays come after a bar, where shown).

C#CCOCCOCCOCCNc1nc(N2CCN(C(=O)[C@H](CCC(=O)O)n3cc(C(N)CO)nn3)CC2)nc(N2CCN(C(=O)[C@H](CCC(=O)O)n3cc(C(N)CC(C)C)nn3)CC2)n1 (stereo partly drawn)	none (no result: Hsp70 activator, S1P4 antag, S1P4 agonist)
COc1ccccc1NC(=O)c1cc2ccc(O)cc2o/c1=N\O	none (no result: HSV replic up)
CCCn1c(SCC(=O)Nc2ccc3c(c2)CCC3)n[nH]c1=O	S1P4 agonist 16.4 | S1P4 agonist cf inactive | S1P1 ag inactive
COc1ccccc1C1CC(c2ccco2)=NN1S(C)(=O)=O (stereo not drawn)	S1P4 agonist 30.1 | S1P4 agonist cf inactive | S1P1 ag inactive
COCCCn1c(=N)c(C(=O)NCC2CCCO2)cc2c(=O)n3cccc(C)c3nc21 (stereo not drawn)	none
CCC(C)[C@H](NC(=O)OC(C)(C)C)C(=O)N/N=C/c1ccc2cc(OC)ccc2n1 (stereo partly drawn)	S1P4 agonist 89.7 | S1P4 agonist cf inactive | S1P1 ag inactive
O=C(NC1CCSC1=O)C1CCCCC1 (stereo not drawn)	none
COc1ccccc1N=c1oc2cc(O)ccc2cc1C(N)=O	S1P4 agonist 26.7 | S1P4 agonist cf inactive | S1P1 ag inactive
CN(C)C(=O)c1c([N+](=O)[O-])c(C(C)(C)C)nn1C	none
Cc1csc(NC(=O)CCc2c(C)nc3cc(-c4ccc(Cl)cc4)nn3c2C)n1	S1P4 agonist 196 (no result: HSV replic up, L929 necroptosis) | S1P4 agonist cf inactive | S1P1 ag inactive
CCc1nc(N)c(C#N)c(-c2cccc3ccccc23)c1C	S1P4 agonist 16.3 (no result: HSV replic up) | S1P4 agonist cf inactive | S1P1 ag inactive
O=C(O)c1cccnc1SC1CC(=O)N(c2ccc(OC(F)F)cc2)C1=O (stereo not drawn)	none (no result: Hsp70 activator)
NC(=S)N/N=C/c1coc2ccc(F)cc2c1=O	S1P4 agonist 36 (no result: Hsp70 activator) | S1P4 agonist cf inactive | S1P1 ag inactive
COc1cccc(N=c2oc3cc(O)ccc3cc2C(=O)NCC2CCCO2)c1 (stereo not drawn)	S1P4 agonist 16.9 | S1P4 agonist cf inactive | S1P1 ag inactive
Cc1ccccc1/C=N\NC(=O)c1ccc(Cn2cccn2)o1	S1P4 agonist 46.7 (no result: HSV replic up) | S1P4 agonist cf inactive | S1P1 ag inactive
COC(=O)c1ccc2c(c1)C(=O)/C(=C/c1ccc(C)cc1)O2	S1P4 agonist 12.7 | S1P4 agonist cf inactive | S1P1 ag inactive
O=C(NCCN1C(=O)C2C3C=CC(C3)C2C1=O)Nc1cccnc1 (stereo not drawn)	none
COCCNCC(=O)Nc1nc(C)cs1	none
Cc1nn(C(=O)CNS(=O)(=O)c2ccccc2)c(C)c1Sc1ccc(Cl)cc1	none
COc1ccc(Cn2ccnc2)cc1[N+](=O)[O-]	S1P4 agonist 12.3 | S1P4 agonist cf inactive | S1P1 ag inactive
O=c1[nH][nH]c2nc(C(F)(F)F)cc(C(F)(F)F)c12	S1P4 agonist 67.5 | S1P4 agonist cf inactive | S1P1 ag inactive
COc1ccc(-n2nnnc2S(=O)(=O)Cc2ccc(C(=O)O)cc2)cc1	none
COc1ccccc1OCC(=O)NCc1nc(-c2ccccc2)no1	S1P4 agonist 76.5 | S1P4 agonist cf inactive | S1P1 ag inactive
COc1ccc(CCNC(=O)Cn2c(=O)n(-c3ccc(F)cc3F)c(=O)c3sccc32)cc1OC	none
O=C(Nc1ccc(Cl)c(Cl)c1)Nc1nccs1	none (no result: Hsp70 activator)
CCOc1cc(C(N)=O)cc(Cl)c1OCc1ccccc1	S1P4 agonist 24 | S1P4 agonist cf inactive | S1P1 ag inactive
O=C(Cc1ncc(C(F)(F)F)cc1Cl)NCCc1ccccn1	S1P4 agonist 13.0 | S1P4 agonist cf inactive | S1P1 ag inactive
CCc1ccc(NC(=O)Cn2c3[n+](c4c(F)c(F)ccc42)CCCCC3)cc1	none
Cc1cc(C)c(S(=O)(=O)NCCc2ccccc2)c(C)c1	S1P4 agonist 20.7 | S1P4 agonist cf inactive | S1P1 ag inactive
COC(=O)c1ccccc1N1CCS(=O)(=O)CC1	none
CCCCOc1ccccc1C1C(C(=O)OC)=CN(CC)C=C1C(=O)OC	S1P4 agonist 11.6 (no result: HSV replic up) | S1P4 agonist cf inactive | S1P1 ag inactive
C/C(CC(=O)Nc1cccc(Cl)c1Cl)=N\NC(=O)c1ccccc1N	none
CCOC(=O)CN1C(=O)C(C)(C)Oc2ccc(C(=O)NC(C)(C)CC)cc21	S1P4 agonist 27.9 | S1P4 agonist cf inactive | S1P1 ag inactive
CC(=O)c1cccc(NC(=O)c2ccc(-c3ccccc3[N+](=O)[O-])o2)c1	none
COc1ccc(CCC(=O)N2CCCSC2=Nc2ccc(C(C)=O)cc2)cc1	S1P4 agonist 23.5 | S1P4 agonist cf inactive | S1P1 ag inactive
Cc1ccc(C(=O)NCC(=O)OC(C)C(=O)Nc2ccc(N3CCOCC3)cc2)s1 (stereo not drawn)	none (no result: Hsp70 activator)
O=C(Nc1ccccc1-c1ccccc1)C1CCCCC1	S1P4 agonist 12.1 | S1P4 agonist cf inactive | S1P1 ag inactive
CCc1nnc(NC(=O)c2ccc(Cl)c(S(=O)(=O)N3CCc4ccccc4C3)c2)s1	S1P4 agonist 19.9 | S1P4 agonist cf inactive | S1P1 ag inactive
O=C(O)c1ccc(Br)cn1	S1P4 agonist 27.4 | S1P4 agonist cf inactive | S1P1 ag inactive
Cc1ccc(Cn2nc(C)c(NC(=O)c3cc(-c4ccc5c(c4)OCO5)on3)c2C)cc1	S1P4 agonist 19.2 | S1P4 agonist cf inactive | S1P1 ag inactive
CCOC(=O)CC1Sc2ccccc2NC1=S (stereo not drawn)	S1P4 agonist 63.4 (no result: Hsp70 activator) | S1P4 agonist cf inactive | S1P1 ag inactive
Cc1onc(-c2ccccc2Cl)c1C(=O)Oc1cccc2cccnc12	none
N#Cc1cccnc1N1CCC(C(N)=O)CC1	none (no result: Hsp70 activator)
Cc1cc(/C=C(\C#N)C(=O)OCC(=O)Nc2ccc(OC(F)F)cc2)c(C)n1CC(C)C	none
O=C(Nc1ccc(OCc2ccccc2)cc1)Nc1ccccc1C(=O)NCCCN1CCOCC1	none (no result: Hsp70 activator)
CCOC(=O)c1c(C)[nH]c(C(=O)COC(=O)COc2ccccc2C=O)c1C	none
O=[N+]([O-])c1ccc(-n2cnc3ccccc32)c([N+](=O)[O-])c1	none
CC(Oc1ccc(Cl)cc1Cl)C(=O)Nc1ccc(OCC(=O)O)cc1 (stereo not drawn)	none
C[C@@H]1Cc2c(O)c(O)cc(O)c2C(=O)O1	none (no result: Hsp70 activator, S1P4 antag, S1P4 agonist)
O=C(/C=C/c1ccco1)Nc1ccccc1N1CCOCC1	S1P4 agonist 20.2 (no result: L929 necroptosis) | S1P4 agonist cf inactive | S1P1 ag inactive
O=C1CS/C(=C/C(=O)c2cccc(Cl)c2)N1	none
O=C(COC(=O)c1ccccc1O)Nc1ccc(S(=O)(=O)N2CCCCC2)cc1	none
